# Measured values reported in PubChem BioAssay (NCI).
# About 79,000 compounds went through this panel and 15% of them were active in at least one assay; those are over-represented in the sample as a whole. Values without a mark were called inactive. Active and inactive are the calls of the source. No stated cut-off is given here; in the data, active means growth inhibition above about 70%; inactive means the rest.
# Key:
# [1] = NCI Yeast Anticancer Drug Screen. Data for the rad52 strain (AID 147);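 further: 0% = growth of vehicle-treated control cultures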; details: S. cerevisiae rad52 mutant growth inhibition, active compounds read high
# In short: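 Vehicle-treated cultures served as the reference for growth inhibition of compound-exposed yeast bearing a DNA repair mutation.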
# [2] = NCI Yeast Anticancer Drug Screen. Data for the wt1 strain (AID 149);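 further: 0% = growth of vehicle-treated wt1 cultures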; details: S. cerevisiae wt1 strain (SPY 50644) growth inhibition, active compounds read high
# In short: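 The wt1 strain was treated with compounds, and growth was compared with vehicle-treated cultures to give inhibition.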
# [3] = NCI Yeast Anticancer Drug Screen. Data for the rad50EPP+ strain (AID 151);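 further: 0% = growth of vehicle-treated control cultures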; details: S. cerevisiae rad50 mutant strain, active compounds read high
# In short: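 In this screen, rad50EPP+ yeast were exposed to compounds. Growth inhibition was scored against vehicle-treated controls.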
# [4] = NCI Yeast Anticancer Drug Screen. Data for the mgt1 strain (AID 153); details: S. cerevisiae mgt1 mutant growth inhibition, active compounds read high
# In short: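 mgt1 strain exposed; growth vs vehicle control recorded as inhibition.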
# [5] = NCI Yeast Anticancer Drug Screen. Data for the rad50 strain (AID 155);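 further: 0% = growth of vehicle-only cultures of the same strain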; details: S. cerevisiae rad50 strain growth inhibition, active compounds read high
# In short: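 Cells are treated with compound, grown, and their growth is then scored against vehicle-only cultures of the same repair-deficient yeast strain.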
# [6] = NCI Yeast Anticancer Drug Screen. Data for the mec2-1 strain (AID 157); details: S. cerevisiae mec2-1 strain, active compounds read high
# In short: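 Vehicle-treated cultures served as reference for growth inhibition of compound-exposed mec2-1 yeast.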
# [7] = NCI Yeast Anticancer Drug Screen. Data for the rad14 strain (AID 159);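 further: 0% = growth of vehicle-treated control cultures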; details: S. cerevisiae rad14 strain growth inhibition, active compounds read high
# In short: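 Readout: yeast growth inhibition, referenced to vehicle-only cultures. Strain bears a defined alteration in DNA damage repair.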
# [8] = NCI Yeast Anticancer Drug Screen. Data for the sgs1 mgt1 strain (AID 161);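 further: 0% = growth of cultures given vehicle only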; details: S. cerevisiae sgs1 mgt1 strain, active compounds read high
# In short: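 Read-out: growth inhibition vs vehicle controls. Cells: mutant yeast strain deficient in DNA damage repair.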
# [9] = NCI Yeast Anticancer Drug Screen. Data for the CLN2oe strain (AID 163);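 further: 0% = growth of vehicle-only control cultures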; details: S. cerevisiae CLN2oe strain, active compounds read high
# In short: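 Inhibition relative to vehicle-treated yeast is reported. Cells: strain with genetic alteration in cell-cycle control, grown with compound.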
# [10] = NCI Yeast Anticancer Drug Screen. Data for the cln2 rad14 strain (AID 165);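 further: 0% = growth equal to vehicle treated cultures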; details: S. cerevisiae cln2 rad14 strain, active compounds read high
# In short: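 Each compound was tested on cln2 rad14 yeast. Inhibition of growth was calculated against vehicle-exposed controls.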
# [11] = NCI Yeast Anticancer Drug Screen. Data for the bub3 strain (AID 167); details: S. cerevisiae bub3 mutant strain, active compounds read high
# In short: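 Part of a panel of yeast mutants defective in DNA damage repair or cell cycle regulation. Each strain is grown with compound, and inhibition is calculated relative to solvent-treated cultures.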
# [12] = NCI Yeast Anticancer Drug Screen. Data for the mlh1 strain (AID 171);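 further: 0% = growth of vehicle-treated control cultures of the same strain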; details: S. cerevisiae mlh1 strain growth inhibition, active compounds read high
# In short: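 Vehicle-normalised growth inhibition of a repair- or checkpoint-altered yeast strain following compound treatment.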
# [13] = NCI Yeast Anticancer Drug Screen. Data for the sgs1 strain (AID 173);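 further: 0% = growth of vehicle-only control cultures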; details: S. cerevisiae sgs1 mutant, active compounds read high
# In short: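 Screen format: yeast with repair or checkpoint alterations, compound exposure, growth read relative to vehicle.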
# [14] = NCI Yeast Anticancer Drug Screen. Data for the mlh1 rad18 strain (AID 175); details: S. cerevisiae mlh1 rad18 strain growth inhibition, active compounds read high
# In short: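 Vehicle-treated cultures served as the reference for growth inhibition in a yeast strain carrying DNA damage repair alterations exposed to each compound.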
# [15] = NCI Yeast Anticancer Drug Screen. Data for the rad18 strain (AID 177); details: S. cerevisiae rad18 mutant growth inhibition, active compounds read high
# In short: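 Test articles were incubated with altered yeast defective in DNA damage repair. Results are given as inhibition of growth versus vehicle.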
# [16] = at 5.0 µM (retest, dose inferred, filed as 0.5)
# [17] = at 50.0 µM (retest, dose inferred, filed as 5.0)
smiles,measurement,setting,value
Cc1c(-c2ccccn2)ccc2ccccc12,growth inhibition,[1]; at 1.2 µM,-2%
same,growth inhibition,[1]; at 3.7 µM,-1%
same,growth inhibition,[1]; at 11.0 µM,0%
same,growth inhibition,[1]; at 33.0 µM,2%
same,growth inhibition,[1]; at 100.0 µM,46%
same,growth inhibition,[2]; at 1.2 µM,-1%
same,growth inhibition,[2]; at 3.7 µM,0%
same,growth inhibition,[2]; at 11.0 µM,-3%
same,growth inhibition,[2]; at 33.0 µM,-4%
same,growth inhibition,[2]; at 100.0 µM,18%
same,growth inhibition,[3]; at 1.2 µM,-3%
same,growth inhibition,[3]; at 3.7 µM,0%
same,growth inhibition,[3]; at 11.0 µM,10%
same,growth inhibition,[3]; at 33.0 µM,43%
same,growth inhibition,[3]; at 100.0 µM,71% (active)
same,growth inhibition,[4]; at 1.2 µM,0%
same,growth inhibition,[4]; at 3.7 µM,-1%
same,growth inhibition,[4]; at 11.0 µM,-3%
same,growth inhibition,[4]; at 33.0 µM,0%
same,growth inhibition,[4]; at 100.0 µM,88% (active)
same,growth inhibition,[5]; at 1.2 µM,6%
same,growth inhibition,[5]; at 3.7 µM,37%
same,growth inhibition,[5]; [16],1%
same,growth inhibition,[5]; at 11.0 µM,44%
same,growth inhibition,[5]; at 33.0 µM,15%
same,growth inhibition,[5]; [17],15%
same,growth inhibition,[5]; at 50.0 µM,21.8%
same,growth inhibition,[5]; at 100.0 µM,73% (active)
same,growth inhibition,[6]; at 1.2 µM,-1%
same,growth inhibition,[6]; at 3.7 µM,0%
same,growth inhibition,[6]; [16],1%
same,growth inhibition,[6]; at 11.0 µM,1%
same,growth inhibition,[6]; at 33.0 µM,-1%
same,growth inhibition,[6]; [17],15%
same,growth inhibition,[6]; at 50.0 µM,44.5%
same,growth inhibition,[6]; at 100.0 µM,50%
same,growth inhibition,[7]; at 1.2 µM,0%
same,growth inhibition,[7]; at 3.7 µM,0%
same,growth inhibition,[7]; at 11.0 µM,1%
same,growth inhibition,[7]; at 33.0 µM,6%
same,growth inhibition,[7]; at 100.0 µM,43%
same,growth inhibition,[8]; [16],-2%
same,growth inhibition,[8]; [17],46%
same,growth inhibition,[8]; at 50.0 µM,80.8% (active)
same,growth inhibition,[9]; at 1.2 µM,-10%
same,growth inhibition,[9]; at 3.7 µM,-3%
same,growth inhibition,[9]; at 11.0 µM,-7%
same,growth inhibition,[9]; at 33.0 µM,-12%
same,growth inhibition,[9]; at 100.0 µM,-4%
same,growth inhibition,[10]; [16],1%
same,growth inhibition,[10]; [17],3%
same,growth inhibition,[10]; at 50.0 µM,25.4%
same,growth inhibition,[11]; at 1.2 µM,3%
same,growth inhibition,[11]; at 3.7 µM,7%
same,growth inhibition,[11]; [16],18%
same,growth inhibition,[11]; at 11.0 µM,24%
same,growth inhibition,[11]; at 33.0 µM,70% (active)
same,growth inhibition,[11]; [17],90% (active)
same,growth inhibition,[11]; at 50.0 µM,94.2% (active)
same,growth inhibition,[11]; at 100.0 µM,96% (active)
same,growth inhibition,[12]; at 1.2 µM,0%
same,growth inhibition,[12]; at 3.7 µM,-1%
same,growth inhibition,[12]; at 11.0 µM,-76%
same,growth inhibition,[12]; at 33.0 µM,0%
same,growth inhibition,[12]; at 100.0 µM,39%
same,growth inhibition,[13]; at 1.2 µM,-2%
same,growth inhibition,[13]; at 3.7 µM,-1%
same,growth inhibition,[13]; at 11.0 µM,1%
same,growth inhibition,[13]; at 33.0 µM,24%
same,growth inhibition,[13]; at 100.0 µM,83% (active)
same,growth inhibition,[14]; [16],-1%
same,growth inhibition,[14]; [17],20%
same,growth inhibition,[14]; at 50.0 µM,59.8%
same,growth inhibition,[15]; at 1.2 µM,-1%
same,growth inhibition,[15]; at 3.7 µM,2%
same,growth inhibition,[15]; at 11.0 µM,6%
same,growth inhibition,[15]; at 33.0 µM,13%
same,growth inhibition,[15]; at 100.0 µM,67%
O=C1N=C2SC=C(NC(=S)Nc3ccccc3)N2NC12c1ccccc1-c1ccccc12,growth inhibition,[1]; at 1.2 µM,11%
same,growth inhibition,[1]; at 3.7 µM,12%
same,growth inhibition,[1]; at 11.0 µM,19%
same,growth inhibition,[1]; at 33.0 µM,46%
same,growth inhibition,[1]; at 100.0 µM,73% (active)
same,growth inhibition,[2]; at 1.2 µM,3%
same,growth inhibition,[2]; at 3.7 µM,3%
same,growth inhibition,[2]; at 11.0 µM,7%
same,growth inhibition,[2]; at 33.0 µM,38%
same,growth inhibition,[2]; at 100.0 µM,78% (active)
same,growth inhibition,[3]; at 1.2 µM,2%
same,growth inhibition,[3]; at 3.7 µM,7%
same,growth inhibition,[3]; at 11.0 µM,5%
same,growth inhibition,[3]; at 33.0 µM,11%
same,growth inhibition,[3]; at 100.0 µM,16%
same,growth inhibition,[4]; at 1.2 µM,6%
same,growth inhibition,[4]; at 3.7 µM,6%
same,growth inhibition,[4]; at 11.0 µM,30%
same,growth inhibition,[4]; at 33.0 µM,77% (active)
same,growth inhibition,[4]; at 100.0 µM,88% (active)
same,growth inhibition,[5]; at 1.2 µM,6%
same,growth inhibition,[5]; at 3.7 µM,0%
same,growth inhibition,[5]; [16],1%
same,growth inhibition,[5]; at 11.0 µM,4%
same,growth inhibition,[5]; at 33.0 µM,49%
same,growth inhibition,[5]; [17],48%
same,growth inhibition,[5]; at 50.0 µM,78% (active)
same,growth inhibition,[5]; at 100.0 µM,76% (active)
same,growth inhibition,[6]; at 1.2 µM,15%
same,growth inhibition,[6]; at 3.7 µM,13%
same,growth inhibition,[6]; [16],-11%
same,growth inhibition,[6]; at 11.0 µM,22%
same,growth inhibition,[6]; at 33.0 µM,57%
same,growth inhibition,[6]; [17],8%
same,growth inhibition,[6]; at 50.0 µM,45.9%
same,growth inhibition,[6]; at 100.0 µM,81% (active)
same,growth inhibition,[7]; at 1.2 µM,10%
same,growth inhibition,[7]; at 3.7 µM,3%
same,growth inhibition,[7]; at 11.0 µM,14%
same,growth inhibition,[7]; at 33.0 µM,49%
same,growth inhibition,[7]; at 100.0 µM,84% (active)
same,growth inhibition,[8]; [16],-8%
same,growth inhibition,[8]; [17],44%
same,growth inhibition,[8]; at 50.0 µM,25.6%
same,growth inhibition,[9]; at 1.2 µM,12%
same,growth inhibition,[9]; at 3.7 µM,4%
same,growth inhibition,[9]; at 11.0 µM,13%
same,growth inhibition,[9]; at 33.0 µM,64%
same,growth inhibition,[9]; at 100.0 µM,76% (active)
same,growth inhibition,[10]; [16],-4%
same,growth inhibition,[10]; [17],15%
same,growth inhibition,[10]; at 50.0 µM,57.9%
same,growth inhibition,[11]; at 1.2 µM,10%
same,growth inhibition,[11]; at 3.7 µM,5%
same,growth inhibition,[11]; [16],-14%
same,growth inhibition,[11]; at 11.0 µM,11%
same,growth inhibition,[11]; at 33.0 µM,54%
same,growth inhibition,[11]; [17],46%
same,growth inhibition,[11]; at 50.0 µM,74.7% (active)
same,growth inhibition,[11]; at 100.0 µM,70% (active)
same,growth inhibition,[12]; at 1.2 µM,10%
same,growth inhibition,[12]; at 3.7 µM,8%
same,growth inhibition,[12]; at 11.0 µM,20%
same,growth inhibition,[12]; at 33.0 µM,59%
same,growth inhibition,[12]; at 100.0 µM,81% (active)
same,growth inhibition,[13]; at 1.2 µM,10%
same,growth inhibition,[13]; at 3.7 µM,15%
same,growth inhibition,[13]; at 11.0 µM,28%
same,growth inhibition,[13]; at 33.0 µM,81% (active)
same,growth inhibition,[13]; at 100.0 µM,90% (active)
same,growth inhibition,[14]; [16],-10%
same,growth inhibition,[14]; [17],41%
same,growth inhibition,[14]; at 50.0 µM,69.7%
same,growth inhibition,[15]; at 1.2 µM,14%
same,growth inhibition,[15]; at 3.7 µM,19%
same,growth inhibition,[15]; at 11.0 µM,24%
same,growth inhibition,[15]; at 33.0 µM,49%
same,growth inhibition,[15]; at 100.0 µM,77% (active)
